Compound activity (PubChem BioAssay)
GALK inhibitor: qHTS Assay for Inhibitors of Human Galactokinase (GALK); AID 1868, 2009; 270,000 compounds, 0.007% hits; Potency, µM (top dose mostly 57.5 µM), usual class: inhibitors; Purified GALK, Kinase-Glo residual ATP luminescence; P51570
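Quantitative HTS: GALK 5 nM, ATP 35 uM, galactose 100 uM, 1 h room temperature, then luciferase-based ATP detection.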
TrxR1 substrate: qHTS Assay for Substrates of Mammalian Selenoprotein Thioredoxin Reductase 1 (TrxR1): qHTS; Thioredoxin reductase 1, cytoplasmic (Rattus norvegicus), O89049; purified TrxR1 substrate turnover, NADPH consumption readout; Potency, µM (titrated, usually from 114 µM); 390,000 compounds, 0.01% hits; further: nearly all actives have a fitted effect of over 50% in size
Target sequence (O89049 whole entry, looked up): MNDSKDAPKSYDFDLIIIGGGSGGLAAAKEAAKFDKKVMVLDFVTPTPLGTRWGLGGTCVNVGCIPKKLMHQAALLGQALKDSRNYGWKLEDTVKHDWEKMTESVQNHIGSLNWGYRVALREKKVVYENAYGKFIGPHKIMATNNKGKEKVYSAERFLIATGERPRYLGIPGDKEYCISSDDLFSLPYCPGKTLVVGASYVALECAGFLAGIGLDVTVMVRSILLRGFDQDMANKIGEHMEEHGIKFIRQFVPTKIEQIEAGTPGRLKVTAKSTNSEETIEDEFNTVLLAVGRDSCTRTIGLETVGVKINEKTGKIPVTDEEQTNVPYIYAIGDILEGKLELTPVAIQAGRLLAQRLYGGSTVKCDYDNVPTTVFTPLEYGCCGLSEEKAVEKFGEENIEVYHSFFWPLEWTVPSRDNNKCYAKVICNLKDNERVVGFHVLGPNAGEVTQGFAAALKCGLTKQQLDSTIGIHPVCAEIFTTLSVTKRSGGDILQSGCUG
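Rat TrxR1, dispensed at 90 nM, was prereduced with 400 uM NADPH (final) for 5 min at ~22 deg C, then incubated with compound 15 min before 400 uM selenite. A first-read NADPH fluorescence drop versus no-compound background flagged substrates.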
rTrxR1 inhibitor: qHTS Assay for Inhibitors of Mammalian Selenoprotein Thioredoxin Reductase 1 (TrxR1): qHTS; Thioredoxin reductase 1, cytoplasmic (Rattus norvegicus), O89049; recombinant rTrxR1, NADPH fluorescence consumption, selenite substrate; Potency, µM (top dose mostly 114 µM), actives largely listed as inhibitors; 390,000 compounds, 1% hits; further: nearly all actives have a fitted effect of over 65% in size
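Rat TrxR1 (90 nM in the dispensed reagent) was pre-reduced with 400 uM NADPH for 5 min at room temperature, then incubated with compound for 15 min. After 400 uM selenite was added, NADPH fluorescence (Ex 340/Em 450 nm) was followed for 8 min.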
PI4K2A inh: qHTS for small molecular inhibitors of PI4K2A | purified PI4K2A, ADP-Glo luminescence, 1 h; hits give low values | activity change, negative = inhibition, % at 76.9 µM | 420,000 compounds, 0.13% hits; in the data active means activity change below about -50%; inconclusive means mostly about -30% to -49%
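PI4K2A activity was measured by ADP-Glo luminescence: enzyme (4 ug/mL stock) and phosphatidylinositol (1.2 mM stock) in Tris pH 7.5/MgCl2/EGTA/Triton X-100 buffer were reacted with ATP (300 microM stock) for one hour at ambient temperature.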
A number is an active result; i = inactive; ? = inconclusive; nt = no result shown; [ ] = dose if it differs, or a comment. Hits are enriched below; roughly 1.1% of the tested compounds scored in any of these assays. Unless noted, the call rests on the fitted dose curve; in most records, active means well fitted curve in the direction sought with a large enough effect; inconclusive means small, poorly fitted or top-dose-only effect, or another doubt; inactive means no such curve, though single readings can be large; an effect the other way counts as inactive or inconclusive.

SMILES	GALK inhibitor	TrxR1 substrate	rTrxR1 inhibitor	PI4K2A inh
COc1ccccc1NC(=O)CSc1nnc(N)s1	nt	i	13µM	i
Oc1cc(O)cc(/C=C/c2ccc(O)c(O)c2)c1	nt	i	?	-53
COc1ccc(CCNC(=O)CS(=O)Cc2nc(-c3cccs3)oc2C)cc1OC (stereo not given)	i	i	40µM	i
O=C(NC1CCCCC1)C(c1ccncc1)N(Cc1ccc(F)cc1)C(=O)c1ccccn1 (stereo not given)	i	i	i	i
Cc1ccc(C)c(S(=O)(=O)/N=C2\C=C(NS(=O)(=O)c3ccccc3)C(=O)c3ccccc32)c1	i	i	i	i
C(=N\Nc1ccc2nncn2n1)/c1ccco1	i	i	i	i
COc1ccc2cc3cc(C(=O)NCCCN4CCC(C)CC4)oc3nc2c1	i	i	50µM	i
CCCCCC1Nc2cc(C(F)(F)F)c(S(N)(=O)=O)cc2S(=O)(=O)N1 (stereo not given)	nt	nt	nt	i
COC(=O)c1ccc(-c2ccc(/C=N/N3C(=O)C4C5C=CC(C6CC56)C4C3=O)o2)cc1 (stereo not given)	i	i	20µM	i
CC1CCC(NC(=O)c2ccc(CSc3nc4ccncc4n3Cc3ccc(F)cc3)cc2)CC1 (stereo not given)	nt	i	i	i
CCC(C)Nc1ccc(NC(C)CC)cc1 (stereo not given)	nt	?	20µM	i
COc1ccc(NC(=O)CSc2nc3c(cc2C#N)CN(C)CC3)cc1	i	i	?	i
O=C(NC(=S)Nc1cccc(S(=O)(=O)NC2=NCCC2)c1)c1cc(-c2ccco2)nc2ccccc12	nt	i	25µM	i
Cc1ccc(CNC(=O)c2ccc(Cn3nc(C)c(Cl)c3C)o2)cc1	i	i	39.8µM	i
Cc1ccc(NC(=O)CSc2nc(-c3ccco3)cc(C(F)(F)F)n2)cc1	nt	i	i	i
Cc1cccc(C(=O)Nc2cccc(OCc3cc(=O)n4c(C)csc4n3)c2)c1	nt	i	i	i
CCOc1ccc(N2C(=O)CC(Sc3ccccc3C(=O)O)C2=O)c([N+](=O)[O-])c1 (stereo not given)	i	i	28µM	i
CS(=O)(=O)c1ccc(Sc2nc3ccccc3[nH]2)c([N+](=O)[O-])c1	i	i	i	i
Cc1cc2c(=Cc3ccc(N(C)C)cc3)c3ccccc3n2[n+]1C	nt	i	i	i
Cc1ccc(-n2nc(C(=O)N3CCCCC3)c(=O)n(C)c2=O)cc1	nt	i	i	i
O=C1S/C(=C/c2ccc(N3CCOCC3)o2)C(=O)N1Cc1ccc(F)cc1	i	i	8.91µM	i
CCOC(=O)C1CCN(C(=O)N2CCOCC2)CC1	i	i	i	-89.7
CCc1ccc(-n2c(SCc3cccc(F)c3)nc3[nH]ncc3c2=O)cc1	nt	i	i	i
COC(=O)[C@]12C[C@H](CC(=O)N3CCN(C(=O)C4CC4)CC3)C(=O)N(Cc3ccco3)C1=C[C@H](C1CCCC1)O[C@@H]2C	nt	nt	nt	i
CC(C)NC(=O)C(=O)NCCCN1CCOCC1	i	i	i	i
SMILES	GALK inhibitor	TrxR1 substrate	rTrxR1 inhibitor	PI4K2A inh
Cc1ccc(-c2cc(C(=O)NCCCn3ccnc3)c3cc(Br)ccc3n2)o1	i	i	14µM	i
N#CC1=C(N)C(C#N)(C#N)C(c2ccc[nH]2)C2CCCC=C12 (stereo not given)	i	i	11µM	i
C=C1CCN(C(Cc2ccccc2)C(=O)NCc2ccc(Cl)c(Cl)c2)S(=O)(=O)c2ccccc21 (stereo not given)	nt	i	i	nt
COc1ccccc1CNC(=O)C1CCCN(c2nc3ccccc3n3cccc23)C1 (stereo not given)	nt	i	i	i
O=c1cc(N2CCN(c3ccccc3)CC2)[nH]c(=O)n1Cc1ccc(F)cc1	i	i	i	i
CCc1ccc(-n2c(SCc3nc(-c4cc(OC)ccc4OC)no3)nnc2-c2ccccc2)cc1	nt	i	i	i
CN(Cc1ccc(Cl)cc1)C(=O)CCl	i	i	6.3µM	i
COc1ccc(-c2nc(CS(=O)CC(=O)NCc3ccc(C)cc3)c(C)o2)cc1OC (stereo not given)	i	i	50µM	i
CCN1C(C(=O)c2ccccc2)=C(OC(=O)COc2ccc(C)cc2)c2ccccc2S1(=O)=O	nt	i	20µM	i
C=CCc1cccc(/C=N/c2ncccc2O)c1O	i	i	14µM	i
O=C(Nc1cccc(-c2nc3ccccc3[nH]2)c1)c1c(F)cccc1F	nt	i	i	i
COc1cccc2cc(C(=O)C3=C(O)C(=O)N(Cc4ccco4)C3c3cccnc3)oc12 (stereo not given)	i	i	?	i
O=c1c(C(c2c(O)nc3n(c2=O)CCS3)c2cccc3ccccc23)c(O)nc2n1CCS2	i	i	11µM	i
O=C1/C(=C/c2ccncc2)SC(=S)N1N1CCOCC1	i	i	22µM	i
COC(=O)C1=C(C)N(c2ccc(Cl)c(Cl)c2)C(=O)C1	i	i	50µM	i
CN1CCN(C(CNC(=O)c2ccccc2)c2ccc3c(c2)OCO3)CC1 (stereo not given)	nt	i	i	i
Cc1ccn2c(=O)cc(COc3ccc(NC(=O)COc4ccc(Cl)cc4)cc3)nc2c1	nt	i	i	i
Cc1cc(C)c(S(=O)(=O)/N=C2/C=C(Sc3ncn[nH]3)C(=O)c3ccccc32)cc1C	i	14µM	?	-54
O=C(/C=C/c1ccco1)NC(=S)Nc1ccccc1	i	i	45µM	i
NC1[C@H]2CN(c3nc4c(cc3F)c(=O)c(C(=O)O)cn4-c3ccc(F)cc3F)C[C@@H]12 (stereo not given in full)	nt	nt	nt	i
O=C1c2cc(S(=O)(=O)N3CCOCC3)ccc2-c2ccc(S(=O)(=O)N3CCOCC3)cc21	nt	i	i	nt
Nc1ccc2oc(Cc3ccc(Cl)cc3)nc2c1	nt	i	50µM	i
COc1ccc(Br)c(C(=O)Nc2cc3c(cc2N2CCOCC2)n(C)c(=O)n3C)c1	nt	i	i	i
CC(N=Cc1cccc(O)c1O)c1ccccc1 (stereo not given)	i	i	39.8µM	i
COc1ccc(N(C(=O)c2ccco2)C(C(=O)NC2CCCCC2)c2cccs2)cc1OC (stereo not given)	i	i	i	i
SMILES	GALK inhibitor	TrxR1 substrate	rTrxR1 inhibitor	PI4K2A inh
NC(=O)CSc1nc2scc(-c3ccco3)c2c(=O)n1-c1ccccc1	i	i	8.91µM	?
CC(C)CN1CCN(C(=O)COC(=O)c2ccc(S(C)(=O)=O)c([N+](=O)[O-])c2)CC1	nt	nt	nt	i
O=C(COC(=O)c1ccc(Cl)c([N+](=O)[O-])c1)NC1CCCC1	i	i	i	i
O=C(O)c1ccccc1SC1CC(=O)N(c2cccc3ccccc23)C1=O (stereo not given)	i	i	20µM	i
CN(C)CCN(C(=O)CCS(=O)(=O)c1ccccc1)c1nc2c(F)cccc2s1	i	i	25.1µM	i
O=c1[nH][nH]c(=S)n1C1CCCCC1	i	i	i	i
O=C(Nc1ccc(-c2nc3cccnc3s2)cc1)C1CCCO1 (stereo not given)	nt	i	i	-57
CC(C)c1ccc(S(=O)(=O)/N=C2\C=C(NS(=O)(=O)c3ccccc3)C(=O)c3ccccc32)cc1	i	i	?	i
Cc1ccc2c(CC(=O)N(Cc3ccc(Cl)cc3)Cc3ccco3)coc2c1	nt	i	50µM	i
COc1cccc(C2CC(=O)Nc3c2c(=O)n(C)c2nc4ccccc4n32)c1 (stereo not given)	nt	i	i	i
